Results as given in PubChem BioAssay AID686978 (National Center for Advancing Translational Sciences (NCATS), 2013).
In all, about 420,000 compounds went through this assay and about 64,000 (15%) were called active. Another 27% or so got no clear call; they are omitted. Not all results are given here. Values without a mark were called inactive. Calls follow the shape of the dose curve; as a rule, active = well fitted inhibition curve with a large enough effect; inconclusive = small, poorly fitted or top-dose-only effect; inactive = flat fitted curve, though single readings scatter.

experiment: qHTS for Inhibitors of human tyrosyl-DNA phosphodiesterase 1 (TDP1): qHTS in cells in absence of CPT; settings: DT40 Tdp1-/- hTDP1 cells, no CPT, ATP luminescence, 48 h; activity change, negative = growth inhibition: at 46.2 µM (top of the series); also: nearly all actives have a fitted effect of over 55% in size
Summary of the method: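 Luminescent ATP content (CellTiter-Glo) served as the growth readout. Knockout chicken DT40 cells expressing human TDP1 were exposed to compounds without camptothecin for a minimum 48 hr at 37 °C.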
% is scaled to controls: 0 for no effect and ±100 for the full control effect; potency is read from the fitted curve at half-maximal effect.

| Compound | activity change, negative = growth inhibition [%] | Potency |
| --- | --- | --- |
| COc1ccc(-c2nc3sc(CCNC(=O)C(C)(C)C)c(C)n3n2)cc1 | – | 23.1 µM (active) |
| O=C(c1cn2ccccc2n1)N1CCc2c([nH]c3ccccc23)C1c1ccccn1 (centres undefined) | -8.01 | – |
| CS(=O)(=O)N1CCN=C1SCc1ccc(F)cc1 | – | inactive |
| Cc1nc2ccccc2cc1OCc1ccc(F)cc1 | – | 11.6 µM (active) |
| O=C(CC1N=C2c3ccccc3N=C(SCc3ccccc3Cl)N2C1=O)NCc1ccco1 (centres undefined) | -26.3 | – |
| Cc1cc(=O)[nH]c(=S)[nH]1 | – | inactive |
| CCOC(=O)c1ccccc1NC(=O)CCc1c(C)nc2c(c1C)c(=O)n(C)c(=O)n2C | -19.7 | – |
| COc1cc(OC)c(C(=O)OCC(=O)N2CC(=O)Nc3ccccc32)cc1OC | 12.3 | – |
| CCOC(=O)c1cc2c(=O)n3ccccc3nc2n(CCCOC)c1=NC(=O)C(C)Oc1ccccc1 (centres undefined) | -24.7 | – |
| O=C(Nc1cc2ccccc2oc1=O)C1CCCCC1 | 3.65 | – |
| COc1ccccc1NC(=O)c1ccc2nc(N3C(=O)CCC3=O)sc2c1 | -2.13 | – |
| Cc1ccc(NC(=O)C(C)Sc2nnc(C3CC3)n2C2CC2)cc1S(=O)(=O)N1CCOCC1 (centres undefined) | 15 | – |
| Cc1cccc(CSc2nnc(C)c(=O)n2N)c1 | -23 | – |
| CC(C)C(NC(=O)c1c(F)cccc1F)C(=O)NCc1ccncc1 (centres undefined) | – | inactive |
| O=C(NCC1Cc2cc(F)cc(-c3cnccn3)c2O1)C1COc2ccccc2O1 (centres undefined) | -7.45 | – |
| COCCCNC(=O)c1ccc(CNS(=O)(=O)c2ccc(NC(C)=O)cc2)cc1 | -2.52 | – |
| Cc1nc2nc(SCC(=O)c3ccccc3)[nH]c2cc1Br | -19.9 | – |
| COc1ccc(CC(NC(C)=O)C(=O)NC2CCN(C(=O)c3ccc(Cl)cc3)CC2)cc1 (centres undefined) | -5.27 | – |
| CN(C)CCNC(=O)c1[nH]nc2c1CCc1ccccc1-2 | -11.9 | – |
| CO[C@@H]1[C@@H](OC(N)=O)[C@@H](O)C(Oc2ccc3c(O)c(NC(=O)c4ccc(O)c(CC=C(C)C)c4)c(=O)oc3c2C)OC1(C)C (some centres undefined) | -4.77 | – |
| Cc1ccc(-c2cc(C(=O)N/N=C/C=C/c3ccco3)c3ccccc3n2)cc1C | – | 8.2 µM (active) |
| O=C(N/C(=C\c1ccc([N+](=O)[O-])cc1)C(=O)N1CCCCC1)c1ccco1 | -17.8 | – |
| CC(CN1CCOCC1)OC(=O)c1ccc(Cl)cc1Cl (centres undefined) | -0.492 | – |
| CCOc1cc(/C=C(/C#N)c2ccc(Cl)cc2)cc(Cl)c1OCC(=O)O | 15.3 | – |
| Cc1ccc(C)c(N2CCN(S(=O)(=O)c3c(C)[nH]c(C)c3C(=O)N3CCCC3)CC2)c1 | – | 23.1 µM (active) |
| Cc1ccc(NC(=O)C2CCC(C(C)(C)C)CC2)cc1S(=O)(=O)N1CCOCC1 (centres undefined) | – | 20.6 µM (active) |
| COc1ccc(NC(=O)/C(C#N)=C\c2cc(OC)c(OCc3ccc(C(=O)O)cc3)cc2Br)cc1 | -25.7 | – |
| CCOC(=O)c1[nH]c2ccc(OC)cc2c1NC(=O)N1CCOCC1 | -20.1 | – |
| CC(=O)c1cccc(NC(=O)CN2C(=O)c3cccnc3Oc3ccc(Cl)cc32)c1 | – | 13 µM (active) |
